Structures are written as SMILES. Inconclusive results are not listed. Active and inactive are the calls of the source. The call rests on the fitted dose curve; in most records, active means well fitted inhibition curve with a large enough effect; inconclusive means small, poorly fitted or top-dose-only effect; inactive means flat fitted curve, though single readings scatter. Where a SMILES comes first, the peptide text is derived from it. The star is where a group is joined. βNA = c1ccc2cc(N*)ccc2c1; Cbz = O=C(OCc1ccccc1)*

The assay deals with NIH3T3. Put plainly: Cytotoxic Profiling of Annotated Libraries Using Quantitative High-Throughput Screening (AID 1296008). Further: nearly all actives have a fitted effect of over 60% in size. To be noted: Five cell lines viability, CellTiter-Glo ATP luminescence, 48-72 h; max response: stronger effect = lower value. In a few lines:
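Cells exposed to compounds for 48 or 72 hr at 37 degrees Celsius. Viability read as ATP-coupled luminescence with CellTiter-Glo after 10 min at room temperature.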
(In general: ATP-based viability assays read luminescence as a measure of living cells.)
In the case of `C=C1CC[C@@]2(OC1)O[C@H]1CC3[C@@H]4CC=C5C[C@@H](O)C[C@@H](O[C@@H]6OC[C@H](O)[C@H](O)[C@H]6O[C@@H]6O[C@@H](C)[C@H](O)[C@@H](O)[C@H]6O)[C@]5(C)C4CC[C@]3(C)[C@H]1[C@@H]2C` (stereo partly drawn), the call was inactive.

On to `CC(C)CC(NC(=O)OCc1ccccc1)C(=O)NC(CC(C)C)C(=O)NC(CCC(=O)O)C(=O)Nc1ccc2ccccc2c1` (stereo not drawn) (Cbz-Leu-Leu-Glu-βNA; configuration not given here), for which the outcome was inactive.

On to `OC[C@@]1(O)CO[C@H](OC[C@H]2O[C@@H](OC(CCCCc3ccc(O)cc3)CCc3ccc(O)cc3)[C@H](O)[C@@H](O)[C@@H]2O)[C@@H]1O` (stereo partly drawn), for which the call was inactive.

Take `Nc1ccc(-n2nc(C(F)(F)F)cc2C(F)(F)F)cc1`: the call was inactive.

Turning to `C/C(=C\C(=O)C[C@@]12C(=O)O[C@]3(C)CC[C@H]1C[C@H]23)C(N)=O`, the outcome was inactive.

As to `Nc1ncnc2c1C(=O)N(c1ccc(C3CCC(CC(=O)O)CC3)cc1)CCO2` (stereo not drawn), the call was inactive.

Regarding `COC1OC(=O)C2=C1C1(C)CCCC(C)(C)C1CC2O` (stereo not drawn), the result was inactive.

As for `C=C(CC/C=C(\C)C(=O)O)C1(O)CC=C(C)CC1` (stereo not drawn), the outcome was inactive.

On to `CC(C)Oc1ccc(-c2nc(-c3cccc4c3CCC4NCCC(=O)O)no2)cc1C#N` (stereo not drawn), for which the compound was called inactive.

`C=C1CC[C@@]2(OC1)O[C@H]1CC3[C@@H]4CC=C5C[C@H](O[C@H]6OC[C@@H](O)C(O)[C@@H]6O[C@@H]6O[C@@H](C)[C@H](O)[C@@H](O[C@@H]7O[C@H](CO)[C@@H](O)[C@H](O)[C@H]7O)[C@H]6O)C[C@@H](O)[C@]5(C)C4CC[C@]3(C)[C@H]1[C@@H]2C` (stereo partly drawn): the outcome was inactive.

In the case of `CC(C)c1cc2c(c(O)c1O)[C@@]13CCCC(C)(C)C1[C@@H](O)[C@@H]2OC3=O` (stereo partly drawn), the outcome was inactive.

Consider `COc1cccc(C)c1C(=O)O[C@@H]1C[C@H](O[C@H]2[C@H](O)C[C@H](O[C@@H]3CCC[C@H]4[C@H]3C=C[C@@H]3CCCC/C=C/[C@H]5C=C(C(=O)O)[C@@H](C)C[C@@]56OC(=O)C(=C6O)OC(=O)[C@@]34C)O[C@@H]2C)O[C@H](C)[C@H]1O`, for which the call was inactive.

Consider `CC(=O)OC1C(CO)OC(O[C@H]2[C@H](OC(=O)[C@]34CCC(C)(C)C[C@H]3C3=CCC5[C@@]6(C)CC[C@H](O[C@@H]7O[C@H](C(=O)O)[C@@H](O)[C@H](O[C@@H]8OC[C@@H](O)[C@H](O)[C@H]8O)[C@H]7O[C@@H]7O[C@H](CO)[C@H](O)[C@H](O)[C@H]7O)[C@@](C)(C=O)C6CC[C@@]5(C)[C@]3(C)C[C@H]4O)O[C@H](C)[C@H](OC3OC(C)C(OC4OCC(O)C(O)C4O)C(O)C3O)[C@@H]2O)C(O)C1O` (stereo partly drawn), for which the result was inactive.

`CC(C)=CCC/C(C)=C/CO[C@@H]1O[C@H](CO[C@@H]2O[C@@H](CO)[C@H](O)[C@H]2O)[C@@H](O)[C@H](O)[C@H]1O`: the compound was called inactive.

For `O=C(c1ccc(Cl)c([N+](=O)[O-])c1)N1CCN(c2ccccc2F)CC1`, the compound was called inactive.

As for `COc1cc(O)c2c(c1Cl)CC(C)OC2=O` (stereo not drawn), the result was inactive.

On to `CCCCNc1nc(N)c2[nH]c(=O)n(Cc3ccc(OCCN(C)C)nc3)c2n1`, for which the outcome is “inactive; activator”.

On to `CC(O)C(=O)/C=C/C=C/C(=O)OC1C=C2COC(=O)C2(O)C2(C)CCCC(C)(C)C12` (stereo not drawn), for which the compound was called inactive.

For the compound `CC1(C)CC[C@]2(C(=O)O)CC[C@]3(C)C(=CCC4[C@@]5(C)CC[C@H](O[C@@H]6O[C@H](C(=O)O)[C@@H](O)[C@H](O[C@@H]7O[C@H](CO)[C@H](O)[C@H](O)[C@H]7O)[C@H]6O[C@@H]6O[C@H](CO)[C@@H](O)[C@H](O)[C@H]6O)C(C)(C)C5CC[C@]43C)[C@@H]2C1` (stereo partly drawn), the compound was classed as inactive.

In the case of `CC(=O)OC(C)(C)/C=C/C(=O)[C@](C)(O)C1[C@H](O)C[C@@]2(C)[C@@H]3CC=C4[C@@H](C[C@H](O[C@@H]5O[C@H](CO)[C@@H](O)[C@H](O)[C@H]5O)C(=O)C4(C)C)[C@]3(C)C(=O)C[C@]12C` (stereo partly drawn), the compound was classed as inactive.

As to `CC1=CC(=O)CC(C)(C)[C@@]1(O)/C=C/C(C)O[C@@H]1O[C@H](CO)[C@@H](O)[C@H](O)[C@H]1O` (stereo partly drawn), the compound was called inactive.

For the compound `CC(C)C1NC(=O)C(CC2(O)c3ccccc3N3C(=O)C(Cc4ccccc4)NC32)NC1=O` (stereo not drawn), the compound was classed as inactive.

On to `OC[C@@]1(O)CO[C@H](OC[C@H]2O[C@@H](OC(CCCCc3ccc(O)cc3)CCc3ccc(O)cc3)[C@H](O[C@H]3OC[C@](O)(CO)[C@H]3O)[C@@H](O)[C@@H]2O)[C@@H]1O` (stereo partly drawn), for which the result was inactive.

These data come from PubChem BioAssay (NCATS).
